Each compound was assayed against AMP-activated protein kinase, AMPK (Homo sapiens) (UniProt P54646+O43741+P54619+Q9UGJ0+Q9Y478+Q13131+Q9UGI9) (assay: AMP-dependent Kinase enzyme assay. An in vitro enzyme assay that detects ADP turnover that is directly proportional to AMPK activity. This uses naive AMPK that is activated during the assay with MK-8722). Conditions: 30 µM.
Assay type: functional
Parameters: scale not given: direction of the effect not stated beside the values

Row | Structure (SMILES) | Percent Effect [%]
1 | CN(C)C(=O)c1ccccc1NC(=O)N[C@@H]1c2ccccc2C[C@@H]1O | 3.27
2 | COc1ccc2nc(CNC(=O)C3CC4(CCNCC4)CN3C)[nH]c2c1 (centres undefined) | -3.99
3 | CC1CCN(CC(=O)N(C)CCc2noc(C3CC3)n2)C1=O (centres undefined) | -1.6
4 | Cc1nc(CN2CCOCC2c2[nH]ncc2C)cs1 (centres undefined) | 12.1
5 | CCC1COCCN1C(=O)NCc1nccn1CCc1ccccc1 (centres undefined) | -3.33
6 | CN(Cc1nc2ccccc2[nH]1)C(=O)CN(C)c1ccc(Cl)cn1 | -0.551
7 | Cc1cnn(Cc2cccc(OCC(N)=O)c2)c1 | -0.231
8 | CC(=O)N1CCc2c(nc(N(C)C)nc2NCCCn2ccnc2)C1 | 2.43
9 | Cc1nn(C)cc1C(=O)N1CCC(C(=O)c2nc3ccccc3s2)CC1 | 20.7
10 | O=C(Cc1c(F)cccc1Cl)NC1CCCCNC1=O (centres undefined) | 7.73
11 | O=S(=O)(NCCc1cn2ccccc2n1)N1CCOCC1 | 3.56
12 | c1cc(NCc2ccsc2)cc(-c2nnc[nH]2)c1 | 14.3
13 | COc1ccc(CCCN(C)C(=O)c2cc(Cl)c[nH]2)cc1OC | 7.77
14 | Cc1sc2ncnc(N3CCCC3Cn3cccn3)c2c1C (centres undefined) | 3.42
15 | CCN1CCC(NC(=O)N(C)Cc2csc3ccccc23)CC1 | -1.48
16 | Cc1ccc(-n2cc(CN3CCOCC(CN(C)C)C3)cn2)cc1C (centres undefined) | 8.42
17 | COc1c(C)cnc(CN2CCCC(c3noc(C4CC4)n3)C2)c1C (centres undefined) | -0.157
18 | CC(NC(=O)C(C)(C)C)c1cc(O)nc(-c2cccnc2)n1 (centres undefined) | 6.37
19 | Cc1cccn2cc(CNS(=O)(=O)N3CCOCC3)nc12 | 4.51
20 | Cc1ccnc(C2COCCN2C)n1 (centres undefined) | 26

Row | Structure (SMILES) | Percent Effect [%]
21 | CNC(=O)C(c1cccc(Cl)c1)C(C)C (centres undefined) | -6.65
22 | Cc1n[nH]c(C)c1CCC(=O)N1CCc2c(nc[nH]c2=O)C1 | -0.287
23 | COc1cnc(N2CCN(C)CC2)nc1-c1ccnn1C | 0.474
24 | COC(=O)CC1CN(Cc2ccn(-c3ccc(F)cc3)n2)CCO1 (centres undefined) | -6.96
25 | Cc1cc(C)c(-n2cccn2)c(CN2CCOCC(CN(C)C)C2)c1 (centres undefined) | -0.542
26 | CC(C)c1nnc2n1CCN(Cc1ccc3c(c1)OCO3)CC2 | 9.68
27 | CCn1cc(C(=O)NCCN2CCCc3ccccc32)c(C)n1 | 7.97
28 | COc1cc(F)ccc1NC(=O)NCCNC(=O)OC(C)(C)C | -6.81
29 | CCOc1ccc(Cl)cc1CCNC(=O)Cn1ccccc1=O | 16.7
30 | CC(C)NC(=O)CNC(=O)c1csc(Cc2ccccc2F)n1 | 4.46
31 | O=C(NCc1ccnc(OCC2CC2)c1)C1COc2ccccc2O1 (centres undefined) | 1.5
32 | O=C(C1CC(c2cccc(F)c2)=NO1)N1CCc2ccccc21 (centres undefined) | 13.6
33 | COc1ccc(CCCN(C)C(=O)c2cc(C(C)=O)c[nH]2)cc1OC | -2.16
34 | O=C(Nc1ccccn1)NC1CCN(c2ccccc2OC(F)F)C1 (centres undefined) | -0.894
35 | COCC1(C(=O)N[C@H]2CN(c3nnc(C)s3)C[C@@H]2C2CC2)CCC1 | 9.28
36 | Cc1nnc(-c2cccc(C#N)c2)n1C1CCN(C(C)C)C1=O (centres undefined) | 7.44
37 | CCOc1cccc(CN(Cc2cnn(C)c2)CC(C)C)c1O | -9.84
38 | CCOCCOC(C)C(=O)Nc1nccn1Cc1ccccc1 (centres undefined) | -2.1
39 | CCCNC(=O)c1[nH]nc(C2CC2)c1Br | 2.02

Reference: ChEMBL document CHEMBL3988442, “University of Dundee, Small-Polar-MMV Screening Library” (2021)
